MITF inh – MITF inhibitors, primary screen, biochemical, AlphaScreen, human | AlphaScreen MITF homodimerization, bead proximity signal | inhibition, % at 2.6 µM | hit rate 0.91% among 650,000; in the data active = inhibition above about 50%;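 also: 0% = vehicle wells with protein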
TEAD-YAP block – TEAD-YAP interaction inhibition, primary screen, TEAD-YAP interaction inhibitor project, luminescence, HEK-TIYL cells; TEAD-Gal4/YAP UAS-luciferase luminescence; inhibition, % at 9.12 µM; hit rate 1.4% among 640,000; in the data active = inhibition above about 32%;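 also: 0% = median of test compound wells and 100% = reference inhibitor wells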
FBW7 act – FBW7 E3 ligase activators, primary screen, biochemical, AlphaScreen, human; AlphaScreen FBW7–phospho-cyclin E peptide binding, activator screen; normalized activity (activation), % at 26.1 µM; hit rate 0.13% among 650,000; AID 1259310, 2017; in the data active = normalized activity above about 1.9%;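 also: purified mutant Fbw7 with reduced substrate affinity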
GPR151 activ – activators of human GPR151, primary screen, cell-based, PathHunter beta-arrestin, luminescence; G-protein coupled receptor 151 (Homo sapiens), Q8TDV0; PathHunter beta-arrestin GPR151 cells; activation, % at 11.2 µM; hit rate 1% among 650,000; AID 1508602, 2020; in the data active = activation above about 4.9%;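 also: 0% = median of compound wells and 100% = cells with positive control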
Target sequence (Q8TDV0 whole entry, looked up): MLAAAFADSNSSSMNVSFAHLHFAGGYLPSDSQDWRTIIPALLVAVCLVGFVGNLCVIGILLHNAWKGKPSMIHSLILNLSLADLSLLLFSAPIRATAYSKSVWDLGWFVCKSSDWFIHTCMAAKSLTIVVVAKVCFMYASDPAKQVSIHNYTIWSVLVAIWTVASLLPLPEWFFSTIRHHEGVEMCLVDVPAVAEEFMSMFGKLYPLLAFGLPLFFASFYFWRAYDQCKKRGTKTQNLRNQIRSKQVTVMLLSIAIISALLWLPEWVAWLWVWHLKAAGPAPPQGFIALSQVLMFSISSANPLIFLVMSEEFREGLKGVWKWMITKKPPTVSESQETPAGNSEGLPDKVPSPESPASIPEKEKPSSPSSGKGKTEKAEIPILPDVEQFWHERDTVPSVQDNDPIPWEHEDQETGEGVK
Active calls of the source: *; . = no result shown; ! = a repeat was not active. An excerpt weighted towards active compounds, which were near 3.4% of everything screened.

SMILES	MITF inh	TEAD-YAP block	FBW7 act	GPR151 activ
Oc1ccc(/C=N/Nc2nc3ccccc3[nH]2)c(O)c1	65*	16	-1	-1
CC1=C(C(=O)OC(C)C)C(c2ccncc2)C2=C(CC(c3ccccc3)CC2=O)N1 (stereo unspecified)	8	9	2.1*!	0
COC(=O)Cn1cc(/C=C2/NC(=O)N(c3cccc(Cl)c3)C2=O)c2ccccc21	-3	2	0	2
CCC1Oc2ccc(C)cc2NC1=O (stereo unspecified)	-17	0	0	1
COc1ccc(/C=C2\N=C(c3ccc(Cl)c(Cl)c3)OC2=O)cc1OC	6	-9	0	1
Cc1ccc(C)c(-n2c(N)c(C(=O)NC3CCCCC3)sc2=S)c1	3	-1	0	1
CCCCN(C)c1ncnc(N)c1[N+](=O)[O-]	17	41*	0	-2
CCOC(=O)c1[nH]c(C)c(C(=O)Nc2cc(C)ccc2OC)c1C	2	57*	0	2
CCOc1cc(C=C2C(=O)NC(=S)NC2=O)ccc1OCC(=O)O	70*	2	0	0
Cc1ccc(-c2nc3ccccc3[nH]2)cc1NC(=O)c1cc2ccccc2o1	-11	-3	0	1
O=C(NCC(c1ccco1)N1CCc2ccccc21)c1ccc(Br)o1 (stereo unspecified)	11	3	0	0
OCCNc1nc(-c2ccccc2)nc2c1ncn2-c1ccsc1	-3	42*	0	2
Cn1c(=O)c2c(nc3n2CC(c2ccc(F)cc2)=NN3)n(C)c1=O	0	1	0	3
O=C1/C(=C/c2ccc3c(c2)OCO3)SC(=S)N1Cc1ccco1	8	2	1	0
O=C(O)Cn1ncc2ccccc21	6	-10	0	0
CCc1ccc(OCC(=O)N/N=C/c2ccccc2O)cc1	-20	-1	0	0
COc1cc2nc(C)n(C(=S)S)c2cc1OC	14	56*	0	0
COCCNC(=O)/C(C#N)=C/c1c(Oc2ccccc2OC)nc2c(C)cccn2c1=O	5	34*	0	1
c1ccc(-c2nc3ccccc3s2)cc1	8	-36	0	-2
O=C1NC2(CCN(C(=O)c3csc4c3CCCC4)CC2)Nc2ccccc21	21	40*	0	-1
O=C(CCCn1c(=S)[nH]c2ccccc2c1=O)N1CCc2ccccc21	-8	-10	0	-1
CC(=O)C1=C(c2ccc3c(c2)CCCC3)N(C(C)=O)n2cnnc2S1	9	38*	0	2
COc1ccc(C(=O)Nc2cccc(OC(=O)c3ccc(C)c(S(=O)(=O)N4CCOCC4)c3)c2)cc1	-8	66*	0	-3
O=C(Nc1ccc(Nc2cc(-n3ccnc3)ncn2)cc1)c1ccccc1Cl	-3	41*	0	1
CC(C)N(CCNc1nc(-c2ccc(C(=O)NC3CC3)cc2)nc2c1ncn2-c1ccccc1)C(C)C	10	10	0	1
SMILES	MITF inh	TEAD-YAP block	FBW7 act	GPR151 activ
Cc1ccc(-c2nc3ccccc3s2)cc1NC(=O)c1ncn[nH]1	41	-46	-1	0
CSc1cccc(CN2CCCC(CNC(=O)c3cccs3)C2)c1 (stereo unspecified)	16	19	1	-3
COc1ccc(N=Cc2c(O)n(-c3cccc(OC)c3)c(=O)[nH]c2=O)cc1	76*	-8	0	-1
CCNc1nc(NCC)nc(Sc2ccc([N+](=O)[O-])cc2[N+](=O)[O-])n1	1	51*	0	0
CN1CCN(Cc2c(O)ccc3c(=O)c(Oc4ccc(-c5ccccc5)cc4)c(C(F)(F)F)oc23)CC1	13	-3	0	-1
O=C(/C=C/c1ccc(Cl)cc1)Nc1ccc(CN2CCOCC2)cc1	-1	41*	0	0
COc1ccc(CNc2ccc(C(=O)Nc3cccc(OC)c3)cc2[N+](=O)[O-])cc1	5	52*	0	-1
CCOc1ccccc1-n1c(C)nc2cc(C(=O)NCCOC)ccc21	4	17	0	1
Cc1c(Cl)cccc1S(=O)(=O)N1CCC(Cn2c(C)nc3ccccc32)CC1	6	36*	0	1
COc1cc(-c2ccc(N=Nc3ccc4c(S(=O)(=O)O)cc(S(=O)(=O)O)c(N)c4c3O)c(OC)c2)ccc1N=Nc1ccc2c(S(=O)(=O)O)cc(S(=O)(=O)O)c(N)c2c1O	77*	.	0	-2
CC1=C(c2ccc(C)cc2)S(=O)(=O)N=C1Nc1ccc(C)cc1	-7	-76	0	0
Cc1ccc2nc(-c3ccc(NC(=O)/C=C\C(=O)O)cc3)sc2c1	-1	35*	0	0
COc1ccccc1N1CCN(Cc2cc(COCc3ccccc3)c3cccnc3c2O)CC1	49	74*	-1	0
CCCSc1nc2sc3c(c2c(=O)n1-c1ccc(C)cc1)CC(C)(C)OC3	15	-4	1	1
O=C(O)c1cccc(COc2ccc(CO)cc2)c1	-21	79*	0	-8
Cc1cc(C(F)(F)F)c(C#N)c(SCc2nnc(-c3ccccc3)o2)n1	0	41*	0	-2
O=C(c1ccc(CS(=O)(=O)c2ccccc2)o1)N1CCN(c2ccccn2)CC1	-7	-12	0	-1
O=[N+]([O-])c1ccc(SCCNc2ccccc2)c([N+](=O)[O-])c1	22	3	0	1
CCN(CC)C(=O)Cn1c(C)c(C#N)c2ccccc21	18	3	1.9*	0
CSc1nnc(NC(=O)c2ccc(C(C)(C)C)cc2)s1	-2	32*	0	-2
O=C(Cn1c(=O)[nH]c2ccsc2c1=O)N1CCN(C2CCCCC2)CC1	-8	-1	0	-1
Cc1cc(N2CCN(c3cc(Cl)ccc3[N+](=O)[O-])CC2)c2ccccc2n1	-3	-4	0	-1
Cc1cn2c(=O)c(C(=O)N(C)CC(=O)N(C)C)cnc2s1	-1	2	0	-1
Cc1ncn(-c2ccc(Nc3ncc4cccc(-c5cn[nH]c5C)c4n3)cc2)n1	19	45*	0	1
Cc1cccc(-n2ncc3c(Nc4cccc5c4CCCC5)ncnc32)c1	18	42*	0	0
C=CCNc1nc(-c2c[nH]c3ccccc23)cs1	-13	-5	1	1
NC(=O)c1ccccc1Nc1cc(NC(=O)Cc2ccc3c(c2)OCO3)ncc1Cl	11	70*	0	0
Fc1ccc(Nc2nc(NCc3ccco3)c3ccccc3n2)cc1	29	36*	0	0

Assay outcomes deposited in PubChem BioAssay by The Scripps Research Institute Molecular Screening Center.
